Assay [1] in a line: cAMP Responsive Elements (CRE) small molecule antagonists, cell-based qHTS assay: qHTS cell viability counter screen (AID 2060913). Further: nearly all actives have a fitted effect of over 40% in size. The procedure, abridged:
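CRE-bla HEK293T cells (2,000/well, 18 h) given compound plus NKH477 0.25 uM final for 3 h at 37C; viability counter-screen by CellTiter-Glo luminescence in same wells after 30 min.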
For orientation: In qHTS, concentration-response curves come from the screen itself.

Assay [2] is described as follows: cAMP Responsive Elements (CRE) small molecule agonists, cell-based qHTS assay: qHTS cell viability counter screen (AID 2060914). Further: nearly all actives have a fitted effect of over 50% in size. The essentials: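 Cytotoxicity was measured as ATP luminescence (CellTiter-Glo, 30 min at room temperature) in the same wells as the CRE-bla FRET read-out. HEK293T CRE-bla cells had 3 h compound exposure at 37C/5% CO2.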

Results filed as inconclusive are left out. Values without a mark were called inactive. Activity calls are given as the source filed them. The call rests on the fitted dose curve; in most records, active means well fitted cell-killing curve with a large enough effect in the repeat runs; inconclusive means weak or mixed curves, or effect the other way; inactive means flat fitted curve, though single readings scatter.
On the % scale 0 is the no-effect control and ±100 the full control effect.

On to `CCCCCCCCCCCCCCCCN(C)C`, for which the viability change, negative = cytotoxic in assay [1] was -5.89% [at 8.39 µM]. For the same compound, in assay [2], the activity change, negative = cytotoxicity was -12.8% [at 8.39 µM].
With `C#C[C@]1(O)CC[C@H]2[C@@H]3CCC4=CC(=O)CC[C@@H]4[C@H]3CC[C@@]21C`, the Potency result in assay [1] and in assay [2] was “inactive” in each case.
`CC1=C2[C@@H]([C@H](C)CC[C@H]2/C=C(\C)C(=O)O)[C@H](O)C1`: the Potency entry in assay [1] and in assay [2] was “inactive” in each case.
`COC(=O)/C=C/C(C)=C\C=C\C(C)=C\C=C\C=C(C)\C=C\C=C(C)\C=C\C(=O)O`: the Potency result in assay [1] and in assay [2] was “inactive” each time.
`O=C(OCC(O)CO)c1ccccc1Nc1ccnc2c(C(F)(F)F)cccc12` (configuration not stated): the Potency result in assay [1] and in assay [2] was “inactive” each time.
For the compound `CC1(C)Cc2cccc(N)c2O1`, the Potency result in assay [1] and in assay [2] was “inactive” throughout.
As for `O=C(O)c1cc(N=Nc2ccc([N+](=O)[O-])cc2)ccc1O`, the Potency result in assay [1] and in assay [2] was “inactive” throughout.
As to `CCCCCCCCCCCCCCCBr`, the Potency result in assay [1] and in assay [2] was “inactive” each time.
With `O=C1CC[C@H](C(=O)N2CCCCC2)N1`, the Potency entry in assay [1] and in assay [2] was “inactive” throughout.
Turning to `c1ccc2c(c1)CCC2`, the Potency result in assay [1] and in assay [2] was “inactive” each time.
Regarding `CC(C)(Oc1ccc(CCNC(=O)c2ccc(Cl)cc2)cc1)C(=O)O`, the Potency entry in assay [1] and in assay [2] was “inactive” each time.
Consider `COc1cccc(OC)c1C(=O)N[C@@H]1C(=O)N2[C@@H]1SC(C)(C)[C@@H]2C(=O)O`, for which the Potency result in assay [1] and in assay [2] was “inactive” throughout.
On to `Cc1ccc(S(=O)(=O)Oc2ccc(N=Nc3ccc(-c4ccc(N=Nc5c(O)ccc6cc(S(=O)(=O)O)cc(S(=O)(=O)O)c56)c(C)c4)cc3C)cc2)cc1`, for which the Potency result in assay [1] and in assay [2] was “inactive” each time.
Consider `Cn1cc[nH]c1=S`, for which the Potency entry in assay [1] and in assay [2] was “inactive” throughout.
As to `CC(=O)OC(C)(C)C1CC=C(C)CC1` (configuration not stated), the Potency result in assay [1] and in assay [2] was “inactive” throughout.
Consider `C=CCN1CCc2nc(N)sc2CC1`, for which the Potency entry in assay [1] and in assay [2] was “inactive” in each case.
On to `Cc1c(N)cccc1Cl`, for which the Potency result in assay [1] and in assay [2] was “inactive” in each case.
For `O=C(/C=C/c1ccc(O)c(O)c1)O[C@@H](C(=O)O)[C@@H](OC(=O)/C=C/c1ccc(O)c(O)c1)C(=O)O`, the Potency result in assay [1] and in assay [2] was “inactive” throughout.
On to `Cn1sccc1=O`, for which the Potency entry in assay [1] and in assay [2] was “inactive” in each case.
In the case of `CCCN(CCC)C(=O)C(CCC(=O)O)NC(=O)c1ccccc1` (configuration not stated), the Potency result in assay [1] and in assay [2] was “inactive” in each case.
`CNCCCC1c2ccccc2C=Cc2ccccc21`: the Potency result in assay [1] and in assay [2] was “inactive” in each case.
For the compound `NC(Cc1ccc(Cl)cc1)C(=O)O` (configuration not stated), in assay [1], the viability change, negative = cytotoxic is 9.93% [at 0.349 µM]. In assay [2], the activity change, negative = cytotoxicity was -0.576% [at 0.349 µM].
As to `CC(=O)OC1CCCCC1`, the Potency result in assay [1] and in assay [2] was “inactive” in each case.
Regarding `O=C1c2ccccc2C(=O)c2cc(S(=O)(=O)O)ccc21`, the Potency entry in assay [1] and in assay [2] was “inactive” in each case.
`CCCCCCCCCCCCc1ccccc1`: the Potency result in assay [1] and in assay [2] was “inactive” throughout.
Regarding `Cc1cccc(C)n1`, the Potency result in assay [1] and in assay [2] was “inactive” each time.
Take `COc1ccc(NC(C)=O)cc1N`: the Potency result in assay [1] and in assay [2] was “inactive” in each case.
With `COC(=O)C1=C(C)NC(C)=C(C(=O)OCC(C)=O)C1c1ccccc1[N+](=O)[O-]` (configuration not stated), the Potency entry in assay [1] and in assay [2] was “inactive” throughout.
As to `CC(C)C1CCC(O)CC1` (configuration not stated), the Potency entry in assay [1] and in assay [2] was “inactive” each time.
Regarding `COC(=O)C1CCC(C(=O)OC)CC1` (configuration not stated), the Potency result in assay [1] and in assay [2] was “inactive” throughout.
On to `CCC(C)O` (configuration not stated), for which the Potency result in assay [1] and in assay [2] was “inactive” throughout.
As to `CNC(=O)C(c1ccccc1)c1ccccc1`, the Potency entry in assay [1] and in assay [2] was “inactive” throughout.
In the case of `c1ccc2c(c1)-c1cccc3c1c-2cc1ccccc13`, the Potency result in assay [1] and in assay [2] was “inactive” each time.
In the case of `Oc1ccccc1`, the Potency result in assay [1] and in assay [2] was “inactive” throughout.
For `C=C1C(=C/C=C2\CCC[C@]3(C)[C@@H]([C@H](C)/C=C/[C@@H](O)C4CC4)CC[C@@H]23)C[C@@H](O)C[C@@H]1O`, the Potency result in assay [1] and in assay [2] was “inactive” throughout.
On to `O=C1NC(c2ccccc2)(c2ccccc2)C(=O)N1COP(=O)(O)O`, for which the Potency result in assay [1] and in assay [2] was “inactive” throughout.
Consider `O[Si](c1ccccc1)(c1ccccc1)c1ccccc1`, for which the Potency result in assay [1] and in assay [2] was “inactive” throughout.
As to `Oc1ccccc1C=NCc1ccccc1`, the Potency entry in assay [1] and in assay [2] was “inactive” in each case.
For `NCCS(=O)(=O)O`, the Potency entry in assay [1] and in assay [2] was “inactive” each time.
Take `CC(=O)CC(=O)c1ccccc1`: the Potency result in assay [1] and in assay [2] was “inactive” each time.
On to `NCCCOCCOCCOCCCN`, for which the Potency result in assay [1] and in assay [2] was “inactive” in each case.
With `Cc1cc(CC(=O)O)c(C)n1-c1ccc(Cl)cc1`, the Potency result in assay [1] and in assay [2] was “inactive” each time.
Consider `CCCCCCCC=O`, for which the Potency result in assay [1] and in assay [2] was “inactive” in each case.
For `O=C(O)CC(O)C(=O)O` (configuration not stated), the Potency result in assay [1] and in assay [2] was “inactive” in each case.
On to `CCOc1ccc(NC(N)=O)cc1`, for which the Potency entry in assay [1] and in assay [2] was “inactive” throughout.
Regarding `CC1=C(/C=C/C(C)=C/C=C/C(C)=C\C(=O)O)C(C)(C)CCC1`, the Potency result in assay [1] and in assay [2] was “inactive” throughout.
Take `Nc1ccc(C(=O)O)c(O)c1`: the Potency result in assay [1] and in assay [2] was “inactive” throughout.
As to `O=C(CC(C(=O)OC1CCCCC1)S(=O)(=O)O)OC1CCCCC1` (configuration not stated), the Potency result in assay [1] and in assay [2] was “inactive” throughout.
Take `CC1(C)O[C@@H]2C[C@H]3[C@@H]4CCC5=CC(=O)C=C[C@]5(C)[C@@]4(F)[C@@H](O)C[C@]3(C)[C@]2(C(=O)CO)O1`: the Potency entry in assay [1] and in assay [2] was “inactive” throughout.
For `COCC(=O)Nc1c(I)c(C(=O)NCC(O)CO)c(I)c(C(=O)N(C)CC(O)CO)c1I` (configuration not stated), the Potency result in assay [1] and in assay [2] was “inactive” throughout.
As to `O=C(O)c1ccc(CO)o1`, the Potency result in assay [1] and in assay [2] was “inactive” in each case.
`Cc1ccnc(N)c1`: the Potency result in assay [1] and in assay [2] was “inactive” throughout.
Take `Nc1ccc(C(=O)O)cc1`: the Potency entry in assay [1] and in assay [2] was “inactive” each time.
Turning to `CO[C@@H]1[C@@H](O[C@@H]2O[C@H](C)[C@@H](O[C@H]3C[C@@](C)(O)[C@@H](O)[C@H](C)O3)[C@H](N(C)C)[C@H]2O)[C@@H](CC=O)C[C@@H](C)[C@@H](O[C@@H]2CC[C@H](N(C)C)[C@@H](C)O2)/C=C/C=C/C[C@@H](C)OC(=O)C[C@H]1OC(C)=O`, the Potency entry in assay [1] and in assay [2] was “inactive” each time.
Take `[Na+]`: the Potency result in assay [1] and in assay [2] was “inactive” in each case.
For the compound `CC(C)(C)CC(=O)OCC(=O)[C@@]1(O)CC[C@H]2[C@@H]3CCC4=CC(=O)C=C[C@]4(C)[C@H]3[C@@H](O)C[C@@]21C`, the Potency entry in assay [1] and in assay [2] was “inactive” each time.

Source of the values: PubChem BioAssay (Tox21).
